Results on 40 sequences are retold here after the supplement of paper PMC10681739.

The target of the experiment is T1, ETS1 (UniProt P14921).
T1 sequence: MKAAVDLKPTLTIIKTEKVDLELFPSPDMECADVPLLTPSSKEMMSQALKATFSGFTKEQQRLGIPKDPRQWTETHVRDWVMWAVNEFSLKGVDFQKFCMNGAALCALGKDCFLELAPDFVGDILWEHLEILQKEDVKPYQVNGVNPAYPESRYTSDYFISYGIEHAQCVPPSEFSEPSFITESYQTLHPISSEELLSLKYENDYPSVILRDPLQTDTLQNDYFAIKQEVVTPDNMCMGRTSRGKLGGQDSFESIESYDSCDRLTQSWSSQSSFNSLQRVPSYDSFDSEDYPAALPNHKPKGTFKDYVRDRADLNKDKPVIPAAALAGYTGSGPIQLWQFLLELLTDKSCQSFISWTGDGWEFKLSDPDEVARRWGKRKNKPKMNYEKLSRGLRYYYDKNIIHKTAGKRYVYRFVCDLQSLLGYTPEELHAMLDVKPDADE
Nature of the experiment: ETS1 binding intensity (PBM fluorescence) in presence of RUNX1, normalised to ETS1-only experiment (arbitrary fluorescence units); higher = stronger binding. As to conditions: ETS1 concentration 1 nM; RUNX1 concentration 25 nM.
In the case of GCCTGCGCTCTTTCCGGTAGCCACAGCCTCGTCTAA, the ETS1 binding intensity is 1220.

For the sequence GGAGGAAGAGAGGAAACGGGGGCGGCCGCAGCTTCT, the ETS1 binding intensity was determined as 1070.

For ATTACATCCGGGCTCCGCGACACGCCCGAACCACAA, the ETS1 binding intensity is 427.

Turning to GATACTCTTCCTGTCATCCCATCCCCACAGCCTTAG, the ETS1 binding intensity amounted to 501.

Turning to TAGCAGGAAGCCGATTCGCCCTATATGCAACCACTT, the ETS1 binding intensity worked out at 570.

Regarding GCACAGGAAAAGCTGCTTTCCGCGTGGTAAATTCAA, the ETS1 binding intensity turned out to be 446.

As to CTTCTCGCGGAAGCGGCACAAGCCGCAGTACAGCGC, the ETS1 binding intensity amounted to 495.

Take GTCAGGAAACACATAGTTGTGTTTAACCTCAGGAAA: the ETS1 binding intensity turned out to be 399.

Regarding GGCCCGGCCGGAAGAAGCCACCTCCCCCGCACGCGT, the ETS1 binding intensity is 2860.

With ATTAAAGACTTCCGTGCAAGACCACAGCTGCCTGAC, the ETS1 binding intensity came out at 513.

With GAACATGGTCTCCGCTTCCGCCGCAACCTCGGCCTT, the ETS1 binding intensity was determined as 744.

For the sequence CTGCCTTGCTTTTCCGGTCGCCGCGGTCCTCTGCGC, the ETS1 binding intensity came out at 2110.

With GTAAAAGGAAGTAAAGGCTTGGCCGGGCGCGGTGGC, the ETS1 binding intensity was found to be 411.

Consider CTCCCCCCACGACTTCCCTCTGTGGCCCCGGGCCGC, for which the ETS1 binding intensity was 645.

In the case of GGGCCCCCGGAAAGAGCTTTGACCGCTCGAGCCTGC, the ETS1 binding intensity came out at 489.

As to TGCCTCTTCCTGTGGCTGGGCTGTATCTGACCACAC, the ETS1 binding intensity is 462.

For TCGCATAGCCGGGAAGCGCGGTGGAGGTTGTTGGGG, the ETS1 binding intensity stood at 473.

For the sequence TGGGAAGGGTGAGGAGGAAGCGGTGGCCTTGCTCTG, the ETS1 binding intensity is 604.

Regarding GCTCGCGTCATCCTGCAGCGCCGACACCACAGACAC, the ETS1 binding intensity is 505.

As for GCTGTAGGAAATGTTATTCGCCGCGGTCAGGACAGG, the ETS1 binding intensity was 710.

Regarding GAACTGAAGAAGGCAGGAAGCCACAGGCTCCTGGGT, the ETS1 binding intensity is 2280.

Regarding TGTGAGAAGCCGGATCCTGTGGTGACCCAGTGGCCT, the ETS1 binding intensity was 479.

Regarding TGGGCACGGGAGGAAGAGGCTGGGTGGTAAACAGGA, the ETS1 binding intensity came to 494.

For AGGAGTGACGAGGCGGACGTGCGGGGGCGGGGGTGT, the ETS1 binding intensity is 458.

Turning to CGCCCTCCGGAAGAGAGGGCGGACCGCGGCCGCGCA, the ETS1 binding intensity is 636.

As to CAGATTTCCGGCTTCTGAGGAGCTGCCCTACCACAG, the ETS1 binding intensity is 398.

Turning to AGGGAGACCGGGCCGGATTGCGGGGAGTGAGCAGGT, the ETS1 binding intensity amounted to 360.

On to GTGCCACTGAGAGGAAGGGGGCAACCACAGTGGGAG, for which the ETS1 binding intensity stood at 590.

Take GATTAAGAGGAAGTGTGTGTGATTATTACCGCTGGA: the ETS1 binding intensity is 1540.

For GTGTTCAGACGGAAGCGTTATTCAGTGGTCAGAGCA, the ETS1 binding intensity stood at 1070.

Take TGTGCTTTGTAGTGAGGATGTGGGTGCCTGCCTCAC: the ETS1 binding intensity is 1010.

Turning to TAGGCCGGAAAGCACCACCGTCCTCCCGCAGGCCGC, the ETS1 binding intensity came out at 386.

On to CAACTCACATCCTCTGGCAACAACCACTAATCCACT, for which the ETS1 binding intensity was 525.

Consider CCAGGATGTAGTTTGGCCACTATTGAGTGGTTTGTT, for which the ETS1 binding intensity worked out at 502.

With CCAGCCTCCCCTTTCCTGTCTGTGGCAGGAGCGTGC, the ETS1 binding intensity was determined as 512.

CGTAGCGAGGAGCGGAAAACGCGGTAACCAAGGCGG: the ETS1 binding intensity is 1050.

For the sequence CTCAGCGGAAGAGCGGGCCTCTGGGCCGCAGTGACC, the ETS1 binding intensity came out at 430.

As for GAACCCAGGTCTGCTTCCTGTGGCCACCATCTGTGC, the ETS1 binding intensity is 684.

For the sequence ACTCCGCCCCTTCCGCCTGGCGGTTCCACTTCTCGG, the ETS1 binding intensity worked out at 456.

For GAGATAGTCTGGAGGGGAAGTGGTTATAAGTGATAA, the ETS1 binding intensity worked out at 1290.
